# Results filed as inconclusive are left out. A number with no mark means an inactive call. Active and inactive are the calls of the source. The call rests on the fitted dose curve; in most records, active means well fitted cell-killing curve with a large enough effect; inconclusive means small, poorly fitted or top-dose-only effect; inactive means no such curve, though single readings can be large or run the other way.
# Assay: qHTS of pediatric cancer cell lines to identify multiple opportunities for drug repurposing: Confirmatory screen for DAOY cells (AID 1347114); further: nearly all actives have a fitted effect of over 65% in size
# Settings: DAOY medulloblastoma cells viability, cytotoxicity qHTS; series mostly up to 45.9 µM; activity change, negative = cytotoxic: at the top concentration
# Source text: Drug repurposing or repositioning has been offered as a strategy for drug development in oncology programs. This approach has special potential for childhood cancers and other rare or orphan diseases, where the expected return on new drug development has been a disincentive to pharmaceuticals.
# In this project we exploit the poly-pharmacology of drugs to discover new indications via phenotypic screening of a panel of 19 well-characterized cell lines derived from solid tumors seen in children and adolescents. The goal is to identify approved drugs with previously unrecognized anticancer properties that has the potential to reveal new mechanisms and biological processes involved in carcinogenesis or drug resistance. We employed a titration-based paradigm (quantitative high-throughput screening or qHTS), where all compounds were tested at multiple concentrations for their effect on cell viability. Concentration-response curves (CRCs) were derived directly from the primary screen, and both potency and efficacy values were used to identify compounds with robust bioactivity profiles. We screened the NIH Chemical Genomics Center (NCGC) Pharmaceutical Collection (NPC) and Mechanism Interrogation Plate (MIPE) small molecule collections of approved and investigational compounds against these cell lines; and measured metabolically active cells after 48 hours of compound treatment as a proxy for cell viability.
# Assay Submitter: Nathalia J. Martinez, National Center for Advancing Translational Sciences, National Institutes of Health, Rockville, MD, USA; email: natalia.martinez@nih.gov
# [1] Shen, M et al. Quantitative high-throughput phenotypic screening of pediatric cancer cell lines identifies multiple opportunities for drug repurposing. Oncotarget 2017 Dec 19;9(4):4758-4772. PMID 29435139.
# The cells were obtained from University of North Carolina (UNC), Pediatric Preclinical Testing Program (PPT), and Coriell Institute (CI).
# qHTS cell viability assay:
# Cells were assayed in growth media at a density of 500-1,000 cells/well. Five microliters of cells were dispensed into 1,536-well, white, solid-bottom, TC-treated plates (Greiner Bio One) using a multidrop dispenser and incubated at 37 degrees C, 5% CO2, under a humidified atmosphere for 5 hours. Twenty-three nanoliters of compounds and controls (neutral control DMSO or positive control bortezomib at final concentration of 2.3 µM) were subsequently transferred by Kalypsys pintool. For primary screens, the MIPE collection was tested at 11-point dilutions (final concentrations range from 0.78 nM to 46 µM) and the NPC collection at 8-point dilutions (final concentrations range from 0.59 nM to 46 µM). Compounds tested in follow-up screens were assayed at 11-point dilutions. Cells were incubated for 48 hours, followed by addition of 3 uL of CellTiter-Glo (Promega). After a 15 min incubation at room temperature, samples were analyzed for luminescence intensity using a ViewLux High-throughput CCD imager equipped with clear filters.
# On the % scale 0 is the no-effect control and ±100 the full control effect; potency means the concentration at half of the fitted maximal effect.
SMILES,"activity change, negative = cytotoxic",Potency
CC1C(=O)OC2C(O)C34C5CC(C(C)(C)C)C36C(OC(=O)C6O)OC4(C(=O)O5)C12O (stereo not given),3.34%,
C=CC(=O)Nc1cccc(Sc2nc(Nc3ccc(N4CCN(C)CC4)cc3)ncc2Cl)c1,,23.3 µM (active)
CC(C)CN(C[C@@H](O)[C@H](Cc1ccccc1)NC(=O)O[C@H]1CO[C@H]2OCC[C@H]21)S(=O)(=O)c1ccc(N)cc1,-16.4%,
CC(=O)N1CCN(c2ccc(OCc3nn(C)c(C)c3-c3cccc4c(CCCOc5cc(C)c(Cl)c(C)c5)c(C(=O)O)n(Cc5cccnc5)c34)cc2)CC1,-13.2%,
COc1ccc(-c2ccc3ncc4c(c3c2)n(-c2ccc(N3CCNCC3)c(C(F)(F)F)c2)c(=O)n4C)cn1,,2.33 µM (active)
COc1cc(CNC(=O)CCCCC=CC(C)C)ccc1O,-22.9%,
CN(C)CC[C@H](CSc1ccccc1)Nc1ccc(S(=O)(=O)NC(=O)c2ccc(N3CCN(Cc4ccccc4-c4ccc(Cl)cc4)CC3)cc2)cc1[N+](=O)[O-],,16.5 µM (active)
COc1ccc2c(c1)c(C1=C(c3c[nH]c4ccccc34)C(=O)NC1=O)cn2CCCN(C)C,,23.3 µM (active)
Cc1ccc(C(=O)N(CCCN)[C@@H](c2oc3cc(Cl)ccc3c(=O)c2Cc2ccccc2)C(C)C)cc1,,0.0052 µM (active)
CC1CNc2c(cccc2S(=O)(=O)N[C@@H](CCCN=C(N)N)C(=O)N2CC[C@@H](C)C[C@@H]2C(=O)O)C1 (stereo not given in full),17.8%,
Cc1cnc(-c2cc(N3CCN(C(=O)CCS(C)(=O)=O)CC3)ncc2Cl)c(C)c1,-20.6%,
CC(C)(C)c1[nH]cnc1C=c1[nH]c(=O)c(=Cc2ccccc2)[nH]c1=O,,0.018 µM (active)
CCC(=O)N1CCN(c2ccc(-n3c(=O)ccc4cnc5ccc(-c6cnc7ccccc7c6)cc5c43)cc2C(F)(F)F)CC1,-12.1%,
NC(N)=Nc1nc(CSCCC(N)=NS(N)(=O)=O)cs1,19.6%,
C[C@@H]1C[C@H]2[C@@H]3CCC4=CC(=O)C=C[C@]4(C)[C@@]3(F)[C@@H](O)C[C@]2(C)[C@@]1(O)C(=O)CO,-0.127%,
CC(C)C[C@@H](C(=O)N[C@H](C(=O)OC1CCCC1)c1ccccc1)[C@H](O)C(=O)NO,,18.5 µM (active)
C=C1[C@H](n2cnc3c(=O)[nH]c(N)nc32)C[C@H](O)[C@H]1CO,10.8%,
CC1(C)CC(=O)c2c(C(F)(F)F)nn(-c3ccc(C(N)=O)c(NC4CCC(O)CC4)c3)c2C1 (stereo not given),-25%,
C[C@@H]1[C@H](O)[C@@H](C)C=CC=CC=CC=CC=CC=CC=C[C@H](O[C@@H]2O[C@H](C)[C@H](O)[C@H](N)[C@@H]2O)C[C@@H]2O[C@](O)(C[C@@H](O)C[C@@H](O)[C@H](O)CC[C@@H](O)C[C@@H](O)CC(=O)O[C@H]1C)C[C@H](O)[C@@H]2C(=O)O,9.95%,
CCC[C@H](N[C@@H](C)C(=O)N1[C@@H]2CCCC[C@H]2C[C@H]1C(=O)O)C(=O)OCC,-7.3%,

SMILES,"activity change, negative = cytotoxic",Potency
CC1(C)OC2CC3C4CC(F)C5=CC(=O)C=CC5(C)C4C(O)CC3(C)[C@]2(C(=O)CO)O1 (stereo not given in full),15.6%,
Nc1[nH]nc2nnc(-c3c(-c4ccccc4)nn4ccccc34)cc12,14.6%,
O=C1Nc2ccc(I)cc2C1=Cc1cc(Br)c(O)c(Br)c1,-23.8%,
CC(C)CN(C[C@H](O)[C@H](Cc1ccccc1)NC(=O)O[C@H]1CCOC1)S(=O)(=O)c1ccc(N)cc1,-7.18%,
CCN(CCO)CCCOc1ccc2c(Nc3cc(CC(=O)Nc4cccc(F)c4)[nH]n3)ncnc2c1,-18%,
Cc1ccc2c(c1)C(=O)[C@]1(O)CCN(c3ccccc3)C1=N2,-5.49%,
CN(C(Cc1ccc(OS(=O)(=O)c2cccc3cnccc23)cc1)C(=O)N1CCN(c2ccccc2)CC1)S(=O)(=O)c1cccc2cnccc12 (stereo not given),-4.76%,
CN[C@@H]1CN(c2ccc3c(=O)c(C(=O)O)cn(-c4nccs4)c3n2)C[C@@H]1OC,,11.5 µM (active)
CN(C)CCN(C)C(=O)c1ccc(NC(=O)Nc2ccc(-c3nc(N4CCOCC4)c4ccn(CC(F)(F)F)c4n3)cc2)cc1,,20.8 µM (active)
CCC[C@H](Nc1nc(-c2ccc(NC(=O)NCC)c(OC)c2)ncc1C)c1cccnc1,,0.0827 µM (active)
CC(C)n1c(C=C[C@H](O)C[C@H](O)CC(=O)O)c(-c2ccc(F)cc2)c2ccccc21,,3.69 µM (active)
COC1CCC(C(=O)c2ccc3nc4c(cc3c2)CCCO4)CC1 (stereo not given),,23.3 µM (active)
Cc1ccc(C(=O)N(CCCN)[C@@H](c2nc3cc(Cl)ccc3c(=O)n2Cc2ccccc2)C(C)C)cc1,,0.012 µM (active)
CC1(COc2ccc3c(c2)ncn3-c2ccc3cccc(N4CCC(N)CC4)c3n2)COC1,,20.8 µM (active)
CSc1cccc(Nc2ncc3cc(-c4c(Cl)cccc4Cl)c(=O)n(C)c3n2)c1,,1.17 µM (active)
Cc1nn(Cc2ccccc2Cl)c(C)c1CN(C)CC(O)COc1ccc(Cl)cc1 (stereo not given),,23.3 µM (active)
COC(=O)[C@H](c1ccccc1Cl)N1CCc2sccc2C1,-2.02%,
C[C@@]1(c2cc(-c3cncnc3)c(F)cc2F)CCSC(N)=N1,-16.9%,
CO[C@H]1/C=C\O[C@@]2(C)Oc3c(C)c(O)c4c(O)c(c5c(nc6cc(C)ccn65)c4c3C2=O)NC(=O)C(C)=CC=C[C@H](C)[C@H](O)[C@@H](C)[C@@H](O)[C@@H](C)[C@H](OC(C)=O)[C@H]1C,-3.87%,
CC1=C(CC(=O)O)c2cc(F)ccc2C1=Cc1ccc(S(C)=O)cc1 (stereo not given),-3.86%,
